Screening results deposited in PubChem BioAssay by several laboratories.
Rows were chosen to be rich in hits. Some 3.5% of all compounds tested hit in one or more screens of this group.
GDH-TPI counter-1 = GDH-TPI coupling enzyme inhibitors, primary screen, artefact control for M. tuberculosis FBA inhibitor project, biochemical, absorbance, full deck; inhibition, % at 4.8 µM; GDH-TPI coupled enzyme counterscreen, NADH absorbance; 360,000 tested, 1.2% active; in the data active = inhibition above about 30%;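 also: 0% = DMSO wells and 100% = wells lacking the enzyme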
Mtb UGM inh = M. tuberculosis UGM enzyme inhibitors, primary screen, biochemical, fluorescence polarization, single point; UDP-galactopyranose mutase (Mycobacterium tuberculosis (strain ATCC 25618 / H37Rv)), …; 320,000 tested, 0.06% active; AID 504406, 2011; purified UGM, fluorescence polarization probe displacement; inhibition, % at 10 µM; in the data active = inhibition above about 10%, passing the limit was not always enough
Target sequence (P9WIQ1 whole entry, looked up): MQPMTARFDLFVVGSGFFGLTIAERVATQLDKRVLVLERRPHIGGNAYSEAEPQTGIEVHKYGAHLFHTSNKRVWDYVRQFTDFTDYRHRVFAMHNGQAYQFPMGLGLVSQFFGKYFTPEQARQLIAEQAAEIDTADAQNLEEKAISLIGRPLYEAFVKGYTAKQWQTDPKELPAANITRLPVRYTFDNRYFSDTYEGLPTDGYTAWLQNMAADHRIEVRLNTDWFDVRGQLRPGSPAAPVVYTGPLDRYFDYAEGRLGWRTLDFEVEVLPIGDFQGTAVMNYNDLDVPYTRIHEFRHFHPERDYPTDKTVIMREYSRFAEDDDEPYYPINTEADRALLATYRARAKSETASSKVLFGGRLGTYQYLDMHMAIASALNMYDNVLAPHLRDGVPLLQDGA
Mtb FBA inh = Mtb FBA enzyme inhibitors, primary screen, biochemical, fluorescence, strain H37Rv | Fructose-bisphosphate aldolase (Mycobacterium tuberculosis (strain ATCC 25618 / H37Rv)), … | purified M. tuberculosis FBA, fluorescence read-out | inhibition, % at 1 µM | 360,000 tested, 2.3% active;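 also: 0% = vehicle and 100% = reference inhibitor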
Rv3671c inh = Rv3671c serine protease inhibitors, primary screen, biochemical, fluorescence polarization, M. tuberculosis H37Rv; P9WHR9; inhibition, % at 5.96 µM; 320,000 tested, 0.048% active; in the data active = inhibition above about 38%;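 also: extracellular domain of Rv3671c used as enzyme; 0% = enzyme with DMSO and 100% = no enzyme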
Mtb FBA inh conf = M. tuberculosis aldolase blockers, biochemical, fluorescence, strain H37Rv, confirmation | shares compounds with Mtb FBA inh | purified M. tuberculosis FBA, fluorescence read-out | inhibition, % at 1 µM | 5,600 tested, 78% active | AID 651616, 2012;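 also: 0% = vehicle wells and 100% = reference inhibitor wells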
GDH-TPI counter-2 = GDH-TPI coupling enzyme inhibitors, artefact control for M. tuberculosis FBA inhibitor project, biochemical, fluorescence, high throughput; shares compounds with Mtb FBA inh; GDH-TPI coupled enzyme counterscreen; inhibition, % at 1 µM; 5,600 tested, 81% active; AID 652141, 2013; in the data active = inhibition above about 10%
* marks the source's active call; other numbers are inactive results; · = not tested or not shown; + = active, no number. Rule as the data show it, unless noted: active = inhibition above about 27%; inactive = the rest.

SMILES	GDH-TPI counter-1	Mtb UGM inh	Mtb FBA inh	Rv3671c inh	Mtb FBA inh conf	GDH-TPI counter-2
CCN(CC)CCOc1cc2c(nn1)Oc1ccccc1N2C	27	3	56*	5	164*	154*
O=C(O)c1ccc(C2SCC(=O)N2Cc2ccccc2)cc1 (configuration not stated)	-8	2	-4	-10	·	·
O=C(Nc1nnc(-c2ccc(F)cc2)s1)c1ccco1	6	2	-1	0	·	·
CCC(Oc1ccccc1)C(=O)Nc1ccc(C)c(S(=O)(=O)N2CCOCC2)c1 (configuration not stated)	2	-1	-2	3	·	·
Cc1c(Cc2ccccc2)c(=O)oc2cc(OCC(=O)NCC3CCC(C(=O)O)CC3)ccc12 (configuration not stated)	34*	-2	104*	2	4	-4
COc1ccc(CCNCC(O)COc2ccc(OC)cc2C(C)(C)C)cc1 (configuration not stated)	4	-2	8	1	·	·
CCOC(=O)c1sc2cccc(F)c2c1N	18	8	103*	-9	+	198*
CCOC(=O)c1sc2nc(C)nc(NCc3ccccc3)c2c1C	7	-3	53*	-16	-4	0
CC(C)NC(=O)c1cc(-c2cccs2)nc2ccccc12	1	-1	71*	-3	145*	113*
CCNC(=O)Nc1cc(OC)c(OC)cc1C(=O)O	20	-1	45*	-8	89*	78*
CCOC(=O)NN1C(=O)c2ccccc2NC12CCCC2	5	0	59*	3	163*	139*
COc1cccc(C2C3=C(CCCC3=O)Nc3[nH]n(-c4ccccc4)c(=O)c32)c1 (configuration not stated)	21	-1	0	-1	·	·
COc1ccc(NC(=O)Cn2c(CCC(=O)O)ccc2-c2ccccc2)cc1	2	2	7	4	·	·
Cc1nnc(N2C(=O)C(=O)/C(=C(/O)c3ccc4c(c3)OCCO4)C2c2ccc([N+](=O)[O-])cc2)s1 (configuration not stated)	15	0	-3	-5	·	·
O=C(Nc1ccc(Cl)cn1)c1cc(S(=O)(=O)N2CCCCC2)ccc1Cl	-3	-2	77*	5	-6	-6
C[C@]12c3[nH]c4cc(-c5ccco5)ccc4c3CCN1C(=O)[C@@H](CC(=O)NCc1ccco1)C[C@@H]2C(=O)N1CCCCC1	-1	·	32*	·	117*	70*
Cc1csc2nc3cc(C(N)=O)ccc3c(=O)n12	11	0	72*	0	+	+
CCOC(=O)c1nn(-c2ccc(OCC)cc2)c2nc(CC(C)C)c(C#N)c(=O)n12	-1	-1	104*	5	-7	-6
O=C1CC(c2ccccc2)=C(c2ccccc2)C1c1ccccc1 (configuration not stated)	-1	·	-1	·	·	·
CCOc1cccc(-c2cc(NCCc3ccccn3)n3nccc3n2)c1	7	·	35*	·	87*	71*
CCN(CC)CCCNC(=O)c1oc2ccc3c(c2c1C)C(O)CC(C)(C)O3 (configuration not stated)	14	-2	44*	·	55*	43*
COc1ccc2[nH]c(=O)c(-c3nnn(-c4ccccc4)n3)cc2c1	9	6	34*	-6	176*	128*
Nc1nc(-c2ccco2)c(-c2ccco2)s1	-3	4	14	-4	·	·
CC(C)(C)c1ccc(/C=N/NC(=S)NCc2ccccc2)cc1	13	·	-1	-10	·	·
CCN(CC)c1ccc2c(C)c(CN3CCOCC3)c(=O)oc2c1	17	2	88*	-4	-3	-5
SMILES	GDH-TPI counter-1	Mtb UGM inh	Mtb FBA inh	Rv3671c inh	Mtb FBA inh conf	GDH-TPI counter-2
CN1C(=O)[C@H]2[C@@H](C3CC3)N3C(=O)CN(Cc4ccccn4)C(=O)[C@@]3(Cc3ccccc3)[C@H]2C1=O	-2	0	68*	-2	70*	57*
Cc1cccc(CN(C)C[C@H]2OCc3cnnn3CCCC(=O)N([C@@H](C)CO)C[C@@H]2C)c1	-4	·	0	·	·	·
N#Cc1ccc(OCC(=O)OCC(=O)Nc2sccc2C(N)=O)cc1	8	-1	0	-8	·	·
Cc1ccc(Cn2nnnc2CN2CCC(NC(=O)c3ccc(Br)cc3)CC2)cc1	2	0	2	2	·	·
CC(C)CNC(=O)c1ccccc1C(=O)NC1(C(=O)NCC(C)C)CCCC1	9	·	1	·	·	·
COCOCCn1cc(CN2CCS(=O)(=O)N(Cc3ccc(-c4ccc(OC)c(OC)c4)cc3)C(C)C2=O)nn1 (configuration not stated)	5	·	-1	·	·	·
Clc1ccc2nc(-c3ccc(Cl)nc3)[nH]c2c1	14	-1	36*	-8	107*	82*
